Data: PubChem BioAssay (EPA / NIEHS)
Records with an inconclusive call do not appear. Calls of active or inactive are those of the source. The calls were made as follows: active = hit-call score of the fitted dose curve at least 0.9, where 1 is the maximum; inconclusive = response in the unintended direction; inactive = score below 0.9.

Molecular target: rat Acetylcholinesterase (AChE), Ache (gene 83817) (UniProt P37136)
Assay: NVS_ENZ_rAChE: NovaScreen (NVS) Enzymatic Assay for rat Acetylcholinesterase (AChE) (AID 2283233)
Outline: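 Compounds first screened at 25 uM in duplicate, then those passing threshold tested in concentration series up to 50 uM, against AChE from rat brain membranes. Enzyme activity read by absorbance at 0.33 h; inhibition scored versus DMSO.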

rat Acetylcholinesterase (AChE), Ache (gene 83817), sequence (P37136 whole entry, looked up): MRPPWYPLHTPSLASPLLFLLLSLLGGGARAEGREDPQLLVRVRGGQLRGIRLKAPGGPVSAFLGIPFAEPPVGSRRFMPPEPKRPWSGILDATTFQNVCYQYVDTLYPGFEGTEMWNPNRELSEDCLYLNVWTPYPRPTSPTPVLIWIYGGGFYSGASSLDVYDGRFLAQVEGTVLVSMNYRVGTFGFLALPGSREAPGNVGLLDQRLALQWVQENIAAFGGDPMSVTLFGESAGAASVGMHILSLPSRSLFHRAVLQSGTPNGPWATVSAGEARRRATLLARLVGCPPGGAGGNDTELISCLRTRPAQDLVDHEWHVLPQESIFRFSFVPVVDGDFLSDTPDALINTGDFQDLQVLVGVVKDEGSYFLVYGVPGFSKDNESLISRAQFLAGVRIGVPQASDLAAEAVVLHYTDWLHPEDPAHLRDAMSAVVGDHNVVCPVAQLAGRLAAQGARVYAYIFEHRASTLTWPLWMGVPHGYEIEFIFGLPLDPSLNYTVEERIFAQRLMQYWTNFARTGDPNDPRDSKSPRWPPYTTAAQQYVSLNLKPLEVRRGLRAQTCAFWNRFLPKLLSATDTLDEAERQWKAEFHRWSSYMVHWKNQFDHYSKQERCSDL

| SMILES | outcome | AC50 |
| --- | --- | --- |
| CNS(=O)(=O)c1cc(C(=O)N2CCC(CCN3C4CCC3CC(n3c(C)nc5ccccc53)C4)(c3cccc(F)c3)CC2)c(Cl)cc1F (configuration not stated) | inactive |  |
| O=c1[nH]c2ccc(S(=O)CCN3CCC(Cc4ccc(F)cc4)CC3)cc2o1 (configuration not stated) |  | 5.31 µM (active) |
| N=C(N)c1ccc(OCCCCCOc2ccc(C(=N)N)cc2)cc1 |  | 21.9 µM (active) |
| Clc1cc(Cl)c2c(c1)N=C1CCCCCN1C2 |  | 0.463 µM (active) |
| COc1ccc2cc(S(=O)(=O)N[C@H](CC(=O)N[C@H](Cc3ccc(CN4[C@H](C)CCC[C@@H]4C)cc3)C(=O)N(C)C(C)C)c3ccc4c(c3)OCO4)ccc2c1 |  | 30.6 µM (active) |
| COc1cc(C(C)C)c2c(c1)S(=O)(=O)N(COc1cc(=O)n3cccc(OCCN4CCCCC4)c3n1)C2=O |  | 6.25 µM (active) |
| NC(=O)N(O)[C@@H]1C=C[C@H](Oc2cccc(Oc3ccc(F)cc3)c2)C1 | inactive |  |
| NCc1cccc(C2CCN(C(=O)c3ccc(C#Cc4ccccc4F)o3)CC2)c1 |  | 11.3 µM (active) |
| CC[C@H]1CC[C@H](NCc2cc3c(cc2OC)[C@H]2C[C@H]2C(=O)N3C)[C@H](c2ccccc2)N1 |  | 15.7 µM (active) |
| COCCOc1cc2cc(C(=O)NC3CCN(C(C)C)CC3)n(CC(=O)Nc3ccc(Cl)cn3)c2cn1 |  | 19 µM (active) |
| CCOC(=O)c1ccc(C2CCC(NC[C@H](O)COc3ccc(O)c(NS(C)(=O)=O)c3)CC2)cc1 (some centres not stated) |  | 15 µM (active) |

Molecular target: rat Monoamine Oxidase, MAO-B, Central (MAOBC), Maob (gene 25750) (UniProt P19643)
Sequence (P19643 whole entry, looked up): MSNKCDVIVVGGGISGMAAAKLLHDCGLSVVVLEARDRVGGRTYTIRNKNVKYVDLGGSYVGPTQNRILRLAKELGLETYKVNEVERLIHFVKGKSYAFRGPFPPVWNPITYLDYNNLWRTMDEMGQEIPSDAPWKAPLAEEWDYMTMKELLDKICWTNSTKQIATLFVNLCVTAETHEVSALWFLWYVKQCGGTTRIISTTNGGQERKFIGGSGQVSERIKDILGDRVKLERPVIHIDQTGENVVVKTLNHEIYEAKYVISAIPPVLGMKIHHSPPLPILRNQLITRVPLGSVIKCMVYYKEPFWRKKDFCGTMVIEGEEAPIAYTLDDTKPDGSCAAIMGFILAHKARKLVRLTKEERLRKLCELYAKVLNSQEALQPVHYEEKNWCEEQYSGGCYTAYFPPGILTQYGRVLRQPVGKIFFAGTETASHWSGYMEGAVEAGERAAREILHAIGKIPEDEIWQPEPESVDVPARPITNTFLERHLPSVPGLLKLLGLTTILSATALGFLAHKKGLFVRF
Assay: NVS_ENZ_rMAOBC: NovaScreen (NVS) Enzymatic Assay for rat Monoamine Oxidase, MAO-B, Central (MAOBC) (AID 2283238)
Outline: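 Cell-free radiometric assay, rat brain lysate. Read-out: scintillation counts, 1.17 h post-dosing. Screen 25 uM in duplicate; actives (e.g. ≥30% inhibition) then singleton concentration-response, max 50 uM. Activity loss fitted relative to DMSO.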

| SMILES | AC50 | outcome |
| --- | --- | --- |
| COc1cccc(-c2ccc(/C=C\CN3CCCCCC3)cc2Cl)c1 | 27.7 µM (active) |  |
| O=C(O)Cc1cc(I)c(Oc2cc(I)c(O)c(I)c2)c(I)c1 |  | inactive |
| N=C(N)c1ccc(OCCCCCOc2ccc(C(=N)N)cc2)cc1 | 0.0798 µM (active) |  |
| NCc1cccc(C2CCN(C(=O)c3ccc(C#Cc4ccccc4F)o3)CC2)c1 | 11.2 µM (active) |  |
| Nc1ccc2c(c1)C(=O)c1ccccc1C2=O |  | inactive |
| O=C1c2ccccc2C(=O)N1CCc1noc(-c2ccc(CN3CCCCCC3)s2)n1 | 12.5 µM (active) |  |
| CCOC(=O)c1ccc(C2CCC(NC[C@H](O)COc3ccc(O)c(NS(C)(=O)=O)c3)CC2)cc1 (some centres not stated) | 10.2 µM (active) |  |

Molecular target: rat Monoamine Oxidase, MAO-B, Peripheral (MAOBP), Maob (gene 25750) (UniProt P19643)
Sequence (P19643 whole entry, looked up): as above
Assay: NVS_ENZ_rMAOBP: NovaScreen (NVS) Enzymatic Assay for rat Monoamine Oxidase, MAO-B, Peripheral (MAOBP) (AID 2283242)

| SMILES | outcome | AC50 |
| --- | --- | --- |
| CNS(=O)(=O)c1cc(C(=O)N2CCC(CCN3C4CCC3CC(n3c(C)nc5ccccc53)C4)(c3cccc(F)c3)CC2)c(Cl)cc1F (configuration not stated) | inactive |  |
| COc1cccc(-c2ccc(/C=C\CN3CCCCCC3)cc2Cl)c1 |  | 11.6 µM (active) |
| N=C(N)c1ccc(OCCCCCOc2ccc(C(=N)N)cc2)cc1 |  | 0.905 µM (active) |
| O=C(c1ccc(OCCN2CCCCC2)cc1)c1c(-c2ccc(O)cc2)sc2cc(O)ccc12 |  | 10.8 µM (active) |
| COc1ccc2cc(S(=O)(=O)N[C@H](CC(=O)N[C@H](Cc3ccc(CN4[C@H](C)CCC[C@@H]4C)cc3)C(=O)N(C)C(C)C)c3ccc4c(c3)OCO4)ccc2c1 | inactive |  |
| CCOC(=O)CCC(=O)OCC |  | 34.7 µM (active) |
| NCc1cccc(C2CCN(C(=O)c3ccc(C#Cc4ccccc4F)o3)CC2)c1 |  | 38 µM (active) |
| O=C1c2ccccc2C(=O)N1CCc1noc(-c2ccc(CN3CCCCCC3)s2)n1 |  | 11.4 µM (active) |
| CN(C)C(=O)NC1(c2ccccc2)CCN(CCC[C@]2(c3ccc(Cl)c(Cl)c3)CCCN(C(=O)c3ccccc3)C2)CC1 | inactive |  |
